Test results reported in PubChem BioAssay AID1159580 (chemical genetic matrix, 2015).
Several values for one entry are separate records, joined by “and”; a condition that tells them apart may be missing. Equal values may be shown once. Hit rate of the full screen: of about 5,500 compounds, about 2,000 (36%) were called active. Another 18% or so got no clear call; they are omitted. No stated cut-off is given here; in the data, active means normalized growth mostly below about 0.91 (no sharp cut-off); inconclusive means no clear call, values can overlap the other calls; inactive means mostly above about 0.92. The list shows a part of the results.

Assay: chemical genetic growth profiling, strain panel (AID 1159580);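 further: tested at 20 µM; growth read once vehicle control cultures reached saturation at 30 °C; 1 = growth at the plate median or of vehicle wells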
Settings: S. cerevisiae deletion strains, growth OD

Measured: normalized growth

O=C(O)c1cc2cc(F)ccc2[nH]1
inactive: locus YAL013W, strain DEP1, stronger effect = lower value 1 | locus YAL021C, strain ccr4, stronger effect = lower value 0.961 | locus YAL026C, strain drs2, stronger effect = lower value 0.992 | locus YAL030W, strain snc1, stronger effect = lower value 0.998 | locus YAL040C, strain CLN3, stronger effect = lower value 0.969 | locus YBL061C, strain skt5, stronger effect = lower value 0.99 | locus YBR009C, strain hhf1, stronger effect = lower value 1.01 | locus YBR021W, strain FUR4, stronger effect = lower value 0.99 | locus YBR023C, strain chs3, stronger effect = lower value 0.996 | locus YBR171W, strain sec66, stronger effect = lower value 0.97 | locus YBR229C, strain ROT2, stronger effect = lower value 0.982 | locus YBR231C, strain swc5, stronger effect = lower value 0.991 | locus YBR279W, strain paf1, stronger effect = lower value 0.976 | locus YCL011C, strain gbp2, stronger effect = lower value 0.975 | locus YCL016C, strain dcc1, stronger effect = lower value 0.994 | locus YCL029C, strain bik1, stronger effect = lower value 1.02 | locus YCL061C, strain MRC1 (second series), stronger effect = lower value 0.99 | locus YCL061C, strain MRC1, stronger effect = lower value 0.971 | locus YCL069W, strain vba3, stronger effect = lower value 0.975 | locus YCR088W, strain abp1, stronger effect = lower value 0.971 | locus YDL005C, strain med2, stronger effect = lower value 0.97 | locus YDL035C, strain GPR1, stronger effect = lower value 1.02 | locus YDL040C, strain nat1, stronger effect = lower value 0.979 | locus YDL074C, strain BRE1, stronger effect = lower value 1.03 | locus YDL101C, strain DUN1, stronger effect = lower value 1.02 | locus YDL134C, strain PPH21, stronger effect = lower value 1.01 | locus YDL185W, strain tfp1, stronger effect = lower value 1.01 | locus YDL192W, strain arf1, stronger effect = lower value 1.02 | locus YDR001C, strain nth1, stronger effect = lower value 0.978 | locus YDR069C, strain doa4, stronger effect = lower value 1 | locus YDR101C, strain arx1, stronger effect = lower value 1.01 | locus YDR137W, strain rgp1, stronger effect = lower value 0.968 | locus YDR150W, strain NUM1, stronger effect = lower value 1.01 | locus YDR159W, strain sac3, stronger effect = lower value 0.995 | locus YDR162C, strain NBP2, stronger effect = lower value 1.02 | locus YDR195W, strain ref2 0.966 | locus YDR297W, strain sur2, stronger effect = lower value 0.975 | locus YDR318W, strain mcm21, stronger effect = lower value 1.02 | locus YDR334W, strain swr1, stronger effect = lower value 0.945 | locus YDR335W, strain msn5, stronger effect = lower value 0.99 | locus YDR388W, stronger effect = lower value 1.01 | locus YDR392W, strain spt3, stronger effect = lower value 0.933 | locus YDR502C, strain sam2, stronger effect = lower value 1.02 | locus YEL003W, strain gim4, stronger effect = lower value 0.978 | locus YEL037C, strain rad23, stronger effect = lower value 0.981 | locus YEL061C, strain CIN8 (second series), stronger effect = lower value 0.979 | locus YEL061C, strain CIN8, stronger effect = lower value 1.01 | locus YER002W, strain NOP16, stronger effect = lower value 0.966 | locus YER015W, strain faa2, stronger effect = lower value 0.981 | locus YER016W, strain bim1, stronger effect = lower value 0.994 | locus YER110C, stronger effect = lower value 1.02 | locus YER111C, strain swi4, stronger effect = lower value 1.01 | locus YER155C, strain BEM2 (second series), stronger effect = lower value 0.993 | locus YER155C, strain BEM2, stronger effect = lower value 1 | locus YER167W, strain BCK2, stronger effect = lower value 1.01 | locus YFR010W, strain ubp6, stronger effect = lower value 0.978 | locus YGL078C, strain dbp3, stronger effect = lower value 1.01 | locus YGL086W, strain mad1, stronger effect = lower value 1.02 | locus YGL167C, strain pmr1, stronger effect = lower value 0.982 | locus YGL173C, strain kem1, stronger effect = lower value 0.987 | locus YGL227W, strain vid30, stronger effect = lower value 0.989 | locus YGL240W, strain doc1, stronger effect = lower value 1.01 | locus YGL248W, strain PDE1, stronger effect = lower value 1.01 | locus YGL253W, strain hxk2, stronger effect = lower value 1 | locus YGR078C, strain PAC10, stronger effect = lower value 0.984 | locus YGR135W, strain pre9, stronger effect = lower value 1.02 | locus YGR229C, strain SMI1, stronger effect = lower value 1.01 | locus YGR252W, strain gcn5, stronger effect = lower value 1.03 | locus YHR013C, strain ard1, stronger effect = lower value 0.99 | locus YHR027C, strain rpn1, stronger effect = lower value 0.977 | locus YHR030C, strain SLT2, stronger effect = lower value 1.01 and 1.02 | locus YHR079C, strain IRE1 (second series), stronger effect = lower value 1.02 | locus YHR079C, strain IRE1, stronger effect = lower value 0.988 | locus YHR094C, strain hxt1, stronger effect = lower value 1.02 | locus YHR129C, strain ARP1, stronger effect = lower value 1 | locus YHR142W, strain chs7, stronger effect = lower value 0.949 | locus YHR200W, strain rpn10, stronger effect = lower value 1.03 | locus YIL066C, strain RNR3, stronger effect = lower value 1.01 | locus YIL073C, strain SPO22, stronger effect = lower value 1.09 | locus YIL125W, strain kgd1, stronger effect = lower value 1.01 | locus YIR030C, strain dcg1, stronger effect = lower value 1.02 | locus YJL092W, strain hpr5, stronger effect = lower value 0.968 | locus YJL095W, strain BCK1 (second series), stronger effect = lower value 0.987 | locus YJL095W, strain BCK1, stronger effect = lower value 1.01 and 0.997 | locus YJL115W, strain asf1, stronger effect = lower value 0.962 | locus YJL129C, strain trk1, stronger effect = lower value 0.979 | locus YJL134W, strain LCB3, stronger effect = lower value 1.01 | locus YJL154C, strain vps35, stronger effect = lower value 0.967 | locus YJL164C, strain tpk1, stronger effect = lower value 0.972 | locus YJL166W, strain qcr8, stronger effect = lower value 1 | locus YJL168C, strain set2, stronger effect = lower value 1.02 | locus YJL187C, strain SWE1 (second series), stronger effect = lower value 1.01 | locus YJL187C, strain SWE1, stronger effect = lower value 0.981 | locus YJR043C, strain POL32, stronger effect = lower value 1.01 | locus YJR066W, strain TOR1, stronger effect = lower value 0.93
